Among the data in PubChem BioAssay (NCI) are growth inhibition values, retold here.

Molecules are shown by their SMILES. Several values for one entry are separate records, joined by “and”; a condition that tells them apart may be missing. Equal entries are not always repeated. About 79,000 compounds went through this panel and 15% of them were active in at least one assay; those are over-represented in the sample as a whole. Some structures have more than one record in an assay (separate samples or runs), and their calls can disagree. Activity calls are given as the source filed them. Rule as the data show it: active = growth inhibition above about 70%; inactive = the rest.

The first assay in a line: NCI Yeast Anticancer Drug Screen. Data for the rad50 strain (AID 155).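 Also: 0% = growth of vehicle-only cultures of the same strain.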 Conditions: S. cerevisiae rad50 strain growth inhibition; at 50.0 µM; stronger effect = higher value. Put shortly: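 Relative growth inhibition (compound vs vehicle) was measured in yeast with a defined repair-gene alteration.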
Consider `CN(N=O)c1ccc([N+](=O)[O-])cc1`, for which the growth inhibition was 26.2% (inactive).

Regarding `C1=CC(N2CCOCC2)CC1` (stereo not given), the growth inhibition was -24.2% (inactive).

Consider `CC1=CC(C)=Nc2ccc(C)cc2N1`, for which the growth inhibition is -2.65% (inactive).

As to `CC[C@@]1(O)C(=O)OCc2c1cc1n(c2=O)Cc2c-1nc1ccccc1c2C=Nc1ccccc1N[C@@H]1c2cc3c(cc2[C@@H](c2cc(OC)c(O)c(OC)c2)[C@H]2C(=O)OC[C@@H]21)OCO3`, the growth inhibition is 78.8% (active) and 86.8% (active).

For the compound `O=[N+]([O-])c1ccc(Cl)c([N+](=O)[O-])c1`, the growth inhibition was 99.2% (active).

`NC1=NC(=O)C(c2ccccc2)(c2ccccc2)O1`: the growth inhibition was -1% (inactive).

On to `c1ccc2c(c1)sc1sc3ccccc3[n+]12`, for which the growth inhibition was 5.05% (inactive).

For the compound `O=C(c1ccc([N+](=O)[O-])cc1)C1NC1c1ccccc1` (stereo not given), the growth inhibition is -24.2% (inactive).

Take `COC(=O)c1ccc(C=C(C#N)C#N)cc1`: the growth inhibition was -5.75% (inactive).

As to `CP(O)(=S)C1CCCCC1` (stereo not given) (tested in a mixture with another compound), the growth inhibition was 26.8% (inactive).

As for `CC(C)CC(NC(=O)C(Cc1ccccc1)NC(=O)CNC(=O)CNC(=O)C(N)Cc1ccc(O)cc1)C(=O)O` (stereo not given), the growth inhibition is 0.9% (inactive).

Consider `CC(C(=O)O)C(Br)C(=O)O` (stereo not given), for which the growth inhibition was -9% (inactive).

On to `Cc1cccc[c]1[Sb](=[O])([OH])[OH]`, for which the growth inhibition was 6.6% (inactive).

`CCN(CC)C(=O)N1CC2CCC(C1)N2C`: the growth inhibition was -4.6% (inactive).

Turning to `S=c1sc(-c2ccc(Cl)cc2)c[se]1`, the growth inhibition was 4.45% (inactive).

Turning to `Oc1ccc(C=NCC2CCCC[N-]2)c(O)c1.Oc1ccc(C=NCC2CCCC[N-]2)c(O)c1.[Ni+2]` (stereo not given), the growth inhibition was 7.3% (inactive).

Regarding `O=C(Nc1ccccc1)C(Cl)(Cl)Cl`, the growth inhibition is -10.1% (inactive).

As for `O=[N+]([O-])c1cccc2c([N+](=O)[O-])cccc12`, the growth inhibition is 3.6% (inactive).

On to `O=C(O)CCCNSc1ccccc1[N+](=O)[O-]`, for which the growth inhibition was 71.2% (active).

Turning to `NC(=Nc1ccccc1)N/N=C/c1c[nH]c2ccccc12`, the growth inhibition is -15.2% (inactive).

For the compound `C1=C/CCC2NC2C/C=C/CCC/1` (stereo not given), the growth inhibition is -6.8% (inactive).

For `C=C(C)C1(CC)C(=O)NC(=O)N(C)C1=O` (stereo not given), the growth inhibition was 11.8% (inactive) and -4.5% (inactive).

`CC(C)(C)C1=CC(=C(P(=O)(O)O)P(=O)(O)O)C=C(C(C)(C)C)C1=O`: the growth inhibition was -32.6% (inactive).

`CCCNP(=S)(NCCC)NCCC`: the growth inhibition was 1% (inactive).

`OCCN=Cc1ccccc1O.OCCN=Cc1ccccc1O.[Ni]`: the growth inhibition was 32.2% (inactive).

Take `O=c1c2cc(Br)ccc2[nH]c(=S)n1-c1ccc(Br)cc1`: the growth inhibition is 9.95% (inactive).

As for `O=Cc1ccccc1O`, the growth inhibition was 28.8% (inactive).

With `COc1cc(CC(C)N)ccc1O` (stereo not given), the growth inhibition was 7.9% (inactive).

Consider `CCC1(CC(C)(C)Cl)C(=O)NC(=O)NC1=O`, for which the growth inhibition was -4.55% (inactive).

For `CC1(Cl)CC2C(CC1Sc1nnnn1-c1ccccc1)C2(C)C` (stereo not given), the growth inhibition is -7.45% (inactive).

With `COC(=O)C1(C(=O)OC)Cc2ccc(C)cc2C2=C1C(=O)c1ccccc1C2=O`, the growth inhibition is -25.8% (inactive).

Consider `O=[N+]([O-])c1cc(C2CCCCC2)c(O)c([N+](=O)[O-])c1`, for which the growth inhibition is 47.3% (inactive) and 47.2% (inactive).

For `C=C(C)C1(CC(C)C)C(=O)NC(=O)NC1=O`, the growth inhibition is 7.4% (inactive) and 2.9% (inactive).

On to `CC(=O)[O-].Cn1ccnc1CNCc1nccn1C.[Cu+2].[O-][Cl+3]([O-])([O-])[O-]`, for which the growth inhibition is 18.9% (inactive).

Consider `CC(=O)OC1CCC2(C)C3CCC4(C)C(c5ccc(=O)oc5)CC5OC54C3CCC2(O)C1` (stereo not given), for which the growth inhibition was 40% (inactive).

On to `C[CH2][Sn]([CH2]C)([O]c1cccccc1=O)[O]c1cccccc1=O`, for which the growth inhibition was 87.1% (active).

With `O=C(CS(=O)(=O)O)Nc1ccccc1`, the growth inhibition was 36.8% (inactive).

For the compound `O=C1CCP(c2ccccc2)(c2ccccc2)(c2ccccc2)O1`, the growth inhibition was 34.9% (inactive).

On to `O=C(NC(=S)N1CC1)c1ccccc1`, for which the growth inhibition is -13.9% (inactive).

For the compound `CCC[CH2][Sn]([CH3])([CH3])[CH2]CC[N+](C)(C)C`, the growth inhibition was 21.3% (inactive).

A short description of a further assay: NCI Yeast Anticancer Drug Screen. Data for the mec2-1 strain (AID 157). Conditions: S. cerevisiae mec2-1 strain, at 50.0 µM, stronger effect = higher value. Put shortly: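 Readout is yeast growth inhibition, normalised to vehicle-treated controls, in the mec2-1 strain exposed to compound.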
As to `CN(N=O)c1ccc([N+](=O)[O-])cc1`, the growth inhibition was 26.4% (inactive).

For the compound `C1=CC(N2CCOCC2)CC1` (stereo not given), the growth inhibition was 30.2% (inactive).

Consider `CC1=CC(C)=Nc2ccc(C)cc2N1`, for which the growth inhibition was -0.6% (inactive).

As to `CC[C@@]1(O)C(=O)OCc2c1cc1n(c2=O)Cc2c-1nc1ccccc1c2C=Nc1ccccc1N[C@@H]1c2cc3c(cc2[C@@H](c2cc(OC)c(O)c(OC)c2)[C@H]2C(=O)OC[C@@H]21)OCO3`, the growth inhibition is 71.7% (active) and 80.9% (active).

As for `O=[N+]([O-])c1ccc(Cl)c([N+](=O)[O-])c1`, the growth inhibition was 98.5% (active).

Regarding `NC1=NC(=O)C(c2ccccc2)(c2ccccc2)O1`, the growth inhibition was -8.6% (inactive).

As to `c1ccc2c(c1)sc1sc3ccccc3[n+]12`, the growth inhibition is -5.65% (inactive).

`O=C(c1ccc([N+](=O)[O-])cc1)C1NC1c1ccccc1` (stereo not given): the growth inhibition is -16.6% (inactive).

`COC(=O)c1ccc(C=C(C#N)C#N)cc1`: the growth inhibition is -2.6% (inactive).

As for `CP(O)(=S)C1CCCCC1` (stereo not given) (tested in a mixture with another compound), the growth inhibition is 1.1% (inactive).

As for `CC(C)CC(NC(=O)C(Cc1ccccc1)NC(=O)CNC(=O)CNC(=O)C(N)Cc1ccc(O)cc1)C(=O)O` (stereo not given), the growth inhibition was 2.85% (inactive).

Consider `CC(C(=O)O)C(Br)C(=O)O` (stereo not given), for which the growth inhibition is -8.7% (inactive).

`Cc1cccc[c]1[Sb](=[O])([OH])[OH]`: the growth inhibition was -10.2% (inactive).

For `CCN(CC)C(=O)N1CC2CCC(C1)N2C`, the growth inhibition is 3.55% (inactive).

Take `S=c1sc(-c2ccc(Cl)cc2)c[se]1`: the growth inhibition is 3.85% (inactive).

As to `Oc1ccc(C=NCC2CCCC[N-]2)c(O)c1.Oc1ccc(C=NCC2CCCC[N-]2)c(O)c1.[Ni+2]` (stereo not given), the growth inhibition is 8% (inactive).

On to `O=C(Nc1ccccc1)C(Cl)(Cl)Cl`, for which the growth inhibition is -25.8% (inactive).

On to `O=[N+]([O-])c1cccc2c([N+](=O)[O-])cccc12`, for which the growth inhibition was 5.2% (inactive).

In the case of `O=C(O)CCCNSc1ccccc1[N+](=O)[O-]`, the growth inhibition was 44.5% (inactive).

Consider `NC(=Nc1ccccc1)N/N=C/c1c[nH]c2ccccc12`, for which the growth inhibition was -14.9% (inactive).

As to `C1=C/CCC2NC2C/C=C/CCC/1` (stereo not given), the growth inhibition is -20.4% (inactive).

In the case of `C=C(C)C1(CC)C(=O)NC(=O)N(C)C1=O` (stereo not given), the growth inhibition is 7.5% (inactive) and 9.4% (inactive).

For the compound `CC(C)(C)C1=CC(=C(P(=O)(O)O)P(=O)(O)O)C=C(C(C)(C)C)C1=O`, the growth inhibition is -12.7% (inactive).

In the case of `CCCNP(=S)(NCCC)NCCC`, the growth inhibition was -10.4% (inactive).

With `OCCN=Cc1ccccc1O.OCCN=Cc1ccccc1O.[Ni]`, the growth inhibition was 7.3% (inactive).

For the compound `O=c1c2cc(Br)ccc2[nH]c(=S)n1-c1ccc(Br)cc1`, the growth inhibition was -7.2% (inactive).

As for `O=Cc1ccccc1O`, the growth inhibition was -2.25% (inactive).

On to `COc1cc(CC(C)N)ccc1O` (stereo not given), for which the growth inhibition was -9.4% (inactive).

For the compound `CCC1(CC(C)(C)Cl)C(=O)NC(=O)NC1=O`, the growth inhibition is -7.7% (inactive).

As to `CC1(Cl)CC2C(CC1Sc1nnnn1-c1ccccc1)C2(C)C` (stereo not given), the growth inhibition was -35.2% (inactive).

For the compound `COC(=O)C1(C(=O)OC)Cc2ccc(C)cc2C2=C1C(=O)c1ccccc1C2=O`, the growth inhibition is -10.2% (inactive).

As for `O=[N+]([O-])c1cc(C2CCCCC2)c(O)c([N+](=O)[O-])c1`, the growth inhibition was 26% (inactive) and 79.5% (active).

With `C=C(C)C1(CC(C)C)C(=O)NC(=O)NC1=O`, the growth inhibition was 6.4% (inactive) and 0.4% (inactive).

On to `CC(=O)[O-].Cn1ccnc1CNCc1nccn1C.[Cu+2].[O-][Cl+3]([O-])([O-])[O-]`, for which the growth inhibition is 3.2% (inactive).

Turning to `CC(=O)OC1CCC2(C)C3CCC4(C)C(c5ccc(=O)oc5)CC5OC54C3CCC2(O)C1` (stereo not given), the growth inhibition is 2.75% (inactive).

As for `C[CH2][Sn]([CH2]C)([O]c1cccccc1=O)[O]c1cccccc1=O`, the growth inhibition is 18.8% (inactive).

With `O=C(CS(=O)(=O)O)Nc1ccccc1`, the growth inhibition is 11.9% (inactive).

With `O=C1CCP(c2ccccc2)(c2ccccc2)(c2ccccc2)O1`, the growth inhibition is 11.8% (inactive).

Regarding `O=C(NC(=S)N1CC1)c1ccccc1`, the growth inhibition was -43.4% (inactive).

`CCC[CH2][Sn]([CH3])([CH3])[CH2]CC[N+](C)(C)C`: the growth inhibition is 5.55% (inactive).
